SMILES strings stand for the structures. Read-outs that look alike come from different tables or passages of the source.

Holding throughout (design): species or system human, MV4-11 + K-562 + COLO205 + SK-N-BE2 + OVCAR-8
Test [1] deals with CSNK1D. The settings on record: read-out: apparent Kd, n = 1.
Test [2] relates to CSNK1E. The settings on record: read-out: apparent Kd, n = 1.
The subject of test [3] is MAPK14. The settings on record: read-out: apparent Kd, n = 1.
In test [4] the test system is MAPKAPK2. The settings on record: read-out: apparent Kd, n = 1.
For test [5], the system named is MAPK10. The settings on record: read-out: apparent Kd; compound concentrations: 100 nM and 1000 nM (sheet 'Samples'), CATDS: 0.188105641093985; n = 1.
In test [6] the test system is MAPK9. The settings on record: read-out: apparent Kd, compound concentrations: 100 nM and 1000 nM (sheet 'Samples'), n = 1.
The subject of test [7] is FN3KRP. The settings on record: read-out: apparent Kd; compound concentrations: 100 nM and 1000 nM (sheet 'Samples'), CATDS: 4.0325276132441398E-2; n = 1.
For test [8], the system named is FN3K. The settings on record: read-out: apparent Kd; compound concentrations: 100 nM and 1000 nM (sheet 'Samples'), CATDS: 3.5729467318233003E-2; n = 1.
Test [9] concerns MAPK1. The settings on record: read-out: apparent Kd; compound concentrations: 100 nM and 1000 nM (sheet 'Samples'), CATDS: 3.8538636035205603E-2; n = 1.
Test [10] relates to MAPK8. The settings on record: read-out: apparent Kd; compound concentrations: 100 nM and 1000 nM (sheet 'Samples'), CATDS: 4.79247089655142E-2; n = 1.
Test [11] relates to NUAK2. The settings on record: read-out: apparent Kd; compound concentrations: 100 nM and 1000 nM (sheet 'Samples'), CATDS: 3.7503176439752997E-2; n = 1.
Test [12] deals with PAK6. The settings on record: read-out: apparent Kd, compound concentrations: 100 nM and 1000 nM (sheet 'Samples'), n = 1.
The subject of test [13] is PDXK. The settings on record: read-out: apparent Kd; compound concentrations: 100 nM and 1000 nM (sheet 'Samples'), CATDS: 4.2866477052702801E-2; n = 1.
The test system of test [14] is PRKD1. The settings on record: read-out: apparent Kd; compound concentrations: 100 nM and 1000 nM (sheet 'Samples'), CATDS: 5.7643815107824597E-2; n = 1.
The subject of test [15] is PRKD2. The settings on record: read-out: apparent Kd; compound concentrations: 100 nM and 1000 nM (sheet 'Samples'), CATDS: 6.6871929523774506E-2; n = 1.
The subject of test [16] is PRKD3. The settings on record: read-out: apparent Kd; compound concentrations: 100 nM and 1000 nM (sheet 'Samples'), CATDS: 6.6409082952543802E-2; n = 1.
The test system of test [17] is RIPK2. The settings on record: read-out: apparent Kd; compound concentrations: 100 nM and 1000 nM (sheet 'Samples'), CATDS: 4.9490640044255602E-2; n = 1.
For test [18], the system named is CLK2. The settings on record: read-out: apparent Kd; compound concentrations: 100 nM and 1000 nM (sheet 'Samples'), CATDS: 1; n = 1.
Test [19] deals with COX5A. The settings on record: read-out: apparent Kd; compound concentrations: 100 nM and 1000 nM (sheet 'Samples'), CATDS: 4.1546789230528999E-2; n = 1.
Test [20] deals with GSK3A. The settings on record: read-out: apparent Kd; compound concentrations: 100 nM and 1000 nM (sheet 'Samples'), CATDS: 6.2645628894546598E-2; n = 1.
The test system of test [21] is GSK3B. The settings on record: read-out: apparent Kd; compound concentrations: 100 nM and 1000 nM (sheet 'Samples'), CATDS: 5.5933303342936301E-2; n = 1.
Test [22] relates to GTPBP4. The settings on record: read-out: apparent Kd; compound concentrations: 100 nM and 1000 nM (sheet 'Samples'), CATDS: 4.05365212601312E-2; n = 1.
For test [23], the system named is LATS1. The settings on record: read-out: apparent Kd; compound concentrations: 100 nM and 1000 nM (sheet 'Samples'), CATDS: 6.4509671540351102E-2; n = 1.
Test [24] has as its system PAK4. The settings on record: read-out: apparent Kd; compound concentrations: 100 nM and 1000 nM (sheet 'Samples'), CATDS: 5.9667413912450298E-2; n = 1.
Test [25] has as its system PKN1. The settings on record: read-out: apparent Kd; compound concentrations: 100 nM and 1000 nM (sheet 'Samples'), CATDS: 5.7657473805166601E-2; n = 1.
Test [26] has as its system PKN2. The settings on record: read-out: apparent Kd; compound concentrations: 100 nM and 1000 nM (sheet 'Samples'), CATDS: 4.3276435854429397E-2; n = 1.
Test [27] concerns PRKACA. The settings on record: read-out: apparent Kd; compound concentrations: 100 nM and 1000 nM (sheet 'Samples'), CATDS: 0.169432353175829; n = 1.
For test [28], the system named is PRKACB. The settings on record: read-out: apparent Kd; compound concentrations: 100 nM and 1000 nM (sheet 'Samples'), CATDS: 0.14426679409785001; n = 1.
In test [29] the test system is PRKCD. The settings on record: read-out: apparent Kd; compound concentrations: 100 nM and 1000 nM (sheet 'Samples'), CATDS: 4.3301317069520798E-2; n = 1.
The subject of test [30] is PRKCQ. The settings on record: read-out: apparent Kd; compound concentrations: 100 nM and 1000 nM (sheet 'Samples'), CATDS: 0.16159232019623801; n = 1.
The test system of test [31] is PRKG1. The settings on record: read-out: apparent Kd; compound concentrations: 100 nM and 1000 nM (sheet 'Samples'), CATDS: 5.6874913121809097E-2; n = 1.
Test [32] has as its system PRKX. The settings on record: read-out: apparent Kd; compound concentrations: 100 nM and 1000 nM (sheet 'Samples'), CATDS: 0.106921293671462; n = 1.
Test [33] relates to ROCK2. The settings on record: read-out: apparent Kd; compound concentrations: 100 nM and 1000 nM (sheet 'Samples'), CATDS: 4.7086778656787398E-2; n = 1.
Where [34] appears, read: compound concentrations:100 nM and 1000 nM (sheet 'Samples').

As for `Fc1ccc(-c2ncn(C3CCNCC3)c2-c2ccnc(Oc3ccc(-c4ccccc4)cc3)n2)cc1` [SB-245391], the potency estimated from few doses in test [1] (setting [34]) is 486 nM; in [2] (setting [34]) it was 1840 nM; in test [3] (setting [34]), 424 nM; in [4] (setting [34]) it was 116 nM.
Consider `Fc1ccc(-c2ncn(CCCN3CCOCC3)c2-c2ccncc2)cc1` [SB-210313], for which the potency estimated from few doses is 1230 nM in test [1] (compound concentrations: 100 nM and 1000 nM (sheet 'Samples'), CATDS: 0.19836678982407999); 2020 nM in test [2] (compound concentrations: 100 nM and 1000 nM (sheet 'Samples'), CATDS: 0.16080040098047499); 1380 nM in test [5]; 706 nM in [3] (compound concentrations: 100 nM and 1000 nM (sheet 'Samples'), CATDS: 0.26893269490410898); 1070 nM in test [6] (CATDS: 0.212522711291111).
`CC(CO)Nc1cc(-c2[nH]c3cccnc3c2-c2ccc(F)cc2)ccn1.Cl` (stereo not drawn) [RO3202312-001]: the potency estimated from few doses in [1] (compound concentrations: 100 nM and 1000 nM (sheet 'Samples'), CATDS: 9.2931032054770199E-2) is 48.2 nM; in [2] (compound concentrations: 100 nM and 1000 nM (sheet 'Samples'), CATDS: 6.9907661952316402E-2) it was 115 nM; in test [7] it was 967 nM; in [8], 1990 nM; in test [3] (compound concentrations: 100 nM and 1000 nM (sheet 'Samples'), CATDS: 0.154329578320028) it was 12.1 nM; in test [9] it was 1240 nM. For the same molecule, the potency estimated from few doses in [10] was 440 nM; in test [6] (CATDS: 0.13086781986766799) it was 18.6 nM; in test [4] (compound concentrations: 100 nM and 1000 nM (sheet 'Samples'), CATDS: 0.22131403995385401) it was 4.81 nM; in test [11] it was 1450 nM; in [12] (CATDS: 3.6851014087153897E-2), 1620 nM; in test [13], 716 nM. Besides, the potency estimated from few doses was 219 nM in [14], 132 nM in test [15], 135 nM in test [16] and 386 nM in [17].
In the case of `FC(F)(F)c1cccc(Nc2nccc(-c3cnn4nc(-c5ccccc5)ccc34)n2)c1` [GW819077X], the potency estimated from few doses in test [18] was 960 nM.
For the molecule `CCn1c(-c2nonc2N)nc2c(C#CC(C)(C)O)nc(OC[C@H](N)c3ccccc3)cc21` [GSK943949A], the potency estimated from few doses was 1670 nM in test [19]; 424 nM in [20]; 576 nM in [21]; 1880 nM in test [22]; 394 nM in test [23]; 482 nM in test [24]. For the same molecule, the potency estimated from few doses in test [12] (CATDS: 9.5972545463879802E-2) was 167 nM; in test [25] it was 529 nM; in test [26], 1390 nM; in [27], 64.8 nM; in test [28] it was 82.7 nM; in test [29] it was 1390 nM. Besides, the potency estimated from few doses is 69.5 nM in [30], 549 nM in test [31], 137 nM in test [32] and 999 nM in test [33].

(Values after article PMC11062922 (Nature Chemical Biology, 2023).)
